The values that follow come from PubChem BioAssay AID1476 (National Center for Advancing Translational Sciences (NCATS), 2009).

About 4,500 (2.2%) of roughly 200,000 compounds were called active. Not shown: some 12% with an inconclusive outcome. The call rests on the fitted dose curve; in most records, active means well fitted inhibition curve with a large enough effect; inconclusive means small, poorly fitted or top-dose-only effect, or effect the other way; inactive means flat fitted curve, though single readings scatter. Many of the other results were omitted from the sample, so actives are more common in it than they were.
Potency means the concentration at half of the fitted maximal effect.

Chain of Cruzipain (Trypanosoma cruzi) (P25779 123-467 limits assumed): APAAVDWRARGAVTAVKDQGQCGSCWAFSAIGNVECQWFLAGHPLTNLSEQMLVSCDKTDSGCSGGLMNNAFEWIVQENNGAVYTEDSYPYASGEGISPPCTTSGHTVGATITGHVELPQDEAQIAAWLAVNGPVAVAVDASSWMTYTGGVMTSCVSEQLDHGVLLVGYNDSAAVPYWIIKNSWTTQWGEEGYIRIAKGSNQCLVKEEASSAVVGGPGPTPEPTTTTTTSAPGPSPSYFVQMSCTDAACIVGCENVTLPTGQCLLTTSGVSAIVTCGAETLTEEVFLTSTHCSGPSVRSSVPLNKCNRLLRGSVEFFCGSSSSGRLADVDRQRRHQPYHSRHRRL

For this assay, the target named is Cruzipain (Trypanosoma cruzi) (UniProt P25779). The assay is described as follows: qHTS Assay for Promiscuous and Specific Inhibitors of Cruzain (without detergent). Further: nearly all actives have a fitted effect of over 40% in size.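 On max response, negative = inhibition: plate controls were enzyme without inhibitor for no effect and buffer without enzyme for full effect.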 The following applies: purified cruzain, Z-FR-AMC fluorescence, no detergent. An outline of the steps:
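Purified cruzain at 1.5 nM, pre-incubated 15 min with compound at room temperature in 100 mM sodium acetate pH 5.5, 5 mM DTT, 0.00005% Triton X-100. Reaction started with 2 uM Z-FR-AMC; AMC fluorescence increase over 60 s gives rate.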
In general terms: Quantitative high-throughput screening tests each substance at several concentrations.
As to `Cc1oc(-c2ccccc2F)nc1CN1CCC(C(=O)NCCc2ccc(Cl)cc2)CC1`, the max response, negative = inhibition was 1.36% (inactive).

As to `COc1ccc(-c2oc3cc(OC)ccc3c2C(=O)c2ccc(C#N)cc2)cc1`, the Potency is 12.6 µM (active).

With `COc1ccc(-c2c(C)cc3oc(=O)cc(-c4ccccc4)c3c2C)cc1OC`, the max response, negative = inhibition was -25.9% (inactive).

Regarding `Cc1ccc(-c2c3c(=O)n(C)c(=O)n(C)c3cn2-c2ccccc2O)cc1`, the max response, negative = inhibition was 12.7% (inactive).

With `CCc1nnc(NC(=O)CSc2nnc(Cc3ccccc3)n2-c2ccc(OC)cc2)s1`, the max response, negative = inhibition was -3.04% (inactive).

Regarding `O=C(NC1CC(=O)N(c2ccc(F)cc2)C1)c1ccc(S(=O)(=O)N2CCCC2)cc1` (stereo not drawn), the max response, negative = inhibition was 8.64% (inactive).

Consider `CCOC(=O)c1c(NC(=O)c2ccc(Br)o2)sc2c1CCCC2`, for which the max response, negative = inhibition was -20.9% (inactive).

`O=C(Nc1nc2c(s1)CCCC2)c1ccccc1F`: the max response, negative = inhibition is -4.21% (inactive).

Regarding `CCC(=O)N1CCc2cc(S(=O)(=O)NC(C(=O)NCCc3ccc(C)cc3)C(C)C)ccc21` (stereo not drawn), the max response, negative = inhibition was -12.9% (inactive).

Consider `Cc1noc(C)c1S(=O)(=O)N(CC(=O)Nc1ccc2c(c1)OCCO2)c1ccc(C(C)C)cc1`, for which the max response, negative = inhibition is 0.199% (inactive).

With `COc1ccc(C(=O)c2c(C)oc3cc([N+](=O)[O-])c(O)c([N+](=O)[O-])c23)cc1`, the max response, negative = inhibition was -3.8% (inactive).

For the compound `COc1ccc2[nH]c(C)c(CCN(Cc3cccs3)C(=S)Nc3ccccc3OC)c2c1`, the Potency is 15.8 µM (active).

On to `COc1ccc([N+](=O)[O-])cc1C1NN=C(c2cccc3ccccc23)S1` (stereo not drawn), for which the Potency is 7.94 µM (active).

On to `Cc1cccc(NC(=O)C2CCN(S(=O)(=O)c3c(C)noc3/C=C/c3ccco3)CC2)c1`, for which the max response, negative = inhibition is 2.41% (inactive).

On to `COc1ccccc1NC(=O)c1oc2ccccc2c1NC(=O)C(C)C`, for which the max response, negative = inhibition was -10.9% (inactive).

As to `CC(C)Nc1nc(N(c2ccccc2)c2ccccc2)nc(-n2ccnc2)n1`, the max response, negative = inhibition is 11.1% (inactive).

Consider `CCCOC(=O)c1c(NC(=O)c2cc3nc(-c4ccc(OC)cc4)cc(C(F)(F)F)n3n2)sc2c1CCCC2`, for which the max response, negative = inhibition is 3.32% (inactive).

With `CSCCC(NS(=O)(=O)c1ccc2c(c1)oc(=O)n2C)C(=O)NCc1ccccc1` (stereo not drawn), the max response, negative = inhibition was -13% (inactive).

In the case of `CCCCCCC(=O)Nc1nc(C)c(-c2csc(Nc3cc(Cl)ccc3OC)n2)s1`, the Potency was 3.16 µM (active).

As for `CC(C)C[C@H](NC(=O)[C@@H]1O[C@H]1C(=O)O)C(=O)NCCCCN=C(N)N`, the Potency was 0.0316 µM (active).

As to `Cc1ccc(-n2c(C)cc(/C=N\NC(=O)CC(=O)NC(C)C)c2C)cc1`, the max response, negative = inhibition was -4.29% (inactive).

In the case of `Cc1nc(NC(=O)CN(C)S(=O)(=O)c2ccc(Cl)cc2)sc1C`, the max response, negative = inhibition was -3.63% (inactive).

As for `CCOC(=O)c1cccc(NS(=O)(=O)c2cn(C)c(C)n2)c1`, the max response, negative = inhibition is 6.22% (inactive).

On to `CCOc1ccccc1NC(=O)Cn1c(=O)n(Cc2ccco2)c(=O)c2sc3ccccc3c21`, for which the max response, negative = inhibition is -0.26% (inactive).

On to `Cc1ccccc1OCc1nnc(SCC(=O)N2c3ccccc3Sc3ccc(Cl)cc32)o1`, for which the Potency was 12.6 µM (active).

Regarding `COc1ccc(Cl)cc1NC(=O)CCn1c(=O)c2cccn2c2ccccc21`, the max response, negative = inhibition was 26.4% (inactive).

`S=c1nccc(-c2cc(Cl)sc2Cl)[nH]1`: the Potency is 12.6 µM (active).

Take `O=C(Nc1nc2ccc(F)cc2s1)c1nc(SCc2ccccc2F)ncc1Cl`: the max response, negative = inhibition is 1.9% (inactive).

Turning to `Cc1ccccc1OC/C(O)=C(\C#N)c1nc2ccccc2[nH]1`, the Potency is 20 µM (active).

Take `COc1ccc(N2C(=O)CS(=O)(=O)C23C(=O)N(Cc2ccc(C)cc2)c2ccccc23)cc1Cl` (stereo not drawn): the Potency was 2.51 µM (active).

On to `COc1ccc(OC)c(CNC(=O)Cn2nc(C)c3c(C)n(-c4ccccc4)nc3c2=O)c1`, for which the max response, negative = inhibition is -8.59% (inactive).

With `CN1CCN(C(CNC(=O)c2ccccc2F)c2ccc3c(c2)OCO3)CC1` (stereo not drawn), the max response, negative = inhibition was 7.63% (inactive).

In the case of `COc1ccc(C2=NS(=O)(=O)N(C)C(C(=O)NC(C)c3ccccc3)=C2)cc1` (stereo not drawn), the max response, negative = inhibition was -27.6% (inactive).

For the compound `COc1cccc(-n2c(=O)c3c(C)c(C(=O)N(C)C)sc3n(Cc3cccc(C)c3)c2=O)c1`, the max response, negative = inhibition is -4.38% (inactive).

As to `COC(=O)c1nc2ccccc2s1`, the max response, negative = inhibition was -9.6% (inactive).

As to `CCOc1cccc(C(=O)Nc2cccnc2)c1`, the max response, negative = inhibition is 1.56% (inactive).

As for `O=[N+]([O-])c1ccc(N2CCN(S(=O)(=O)c3ccc4ccccc4c3)CC2)cc1NCc1ccco1`, the Potency was 7.94 µM (active).

For the compound `COc1ccc(-c2nnc(SC(=O)N3c4ccccc4Sc4ccccc43)o2)cc1`, the Potency is 31.6 µM (active).

Turning to `COC(=O)c1ccc(CSc2ccccc2C)o1`, the max response, negative = inhibition is -6.13% (inactive).

As for `CCOc1ccc(S(=O)(=O)c2cn(Cc3ccc(OC)cc3)c3ccc(F)cc3c2=O)cc1`, the max response, negative = inhibition was 0.948% (inactive).

On to `Cc1ccc(S(=O)(=O)n2nc(C)c(S(=O)(=O)N3CCCCCC3)c2C)cc1`, for which the max response, negative = inhibition is -10.4% (inactive).

For `CCCCNC(=S)N/N=C1\CCCCc2ccccc21`, the max response, negative = inhibition is -19.4% (inactive).

Consider `Cc1ccc(NC(=S)N/N=C2/CCCc3c(C)cc(C)cc32)cc1`, for which the Potency is 31.6 µM (active).

For `CC(C(=O)Nc1ccc(Cl)cc1Cl)N1CC=C(c2ccccc2)CC1` (stereo not drawn), the max response, negative = inhibition is 3.73% (inactive).

In the case of `Cc1cccc(C(=O)NCCc2nc3ccccc3n2Cc2ccccc2Cl)c1`, the max response, negative = inhibition is 15.2% (inactive).

Take `CC(C)(C)OC(=O)N1CCC(c2c(C(=O)NCCc3ccsc3)cnn2-c2ccc(F)cc2F)CC1`: the max response, negative = inhibition was -13.2% (inactive).

As for `O=C(NCc1ccco1)c1cc2sccc2n1Cc1ccc(F)cc1`, the max response, negative = inhibition was -11.7% (inactive).

`Cc1ccc(OCCSc2nc(-c3cccs3)nc3cc(=O)[nH]n23)cc1Cl`: the max response, negative = inhibition was 3.5% (inactive).

Turning to `CN(C(=O)CSc1nc(C2CC2)nc2ccccc12)c1nc(-c2ccccc2)cs1`, the Potency was 3.16 µM (active).

`CC(=O)c1ccc(NC(=O)C2CCN(S(=O)(=O)c3c(C)noc3/C=C/c3ccc(C)cc3)CC2)cc1`: the max response, negative = inhibition is 9.83% (inactive).

With `CCOC(=O)C1=C(O)CSC1=Nc1cccc(Cl)c1`, the max response, negative = inhibition was -9.26% (inactive).

As for `COc1cc2c(=O)c(S(=O)(=O)c3ccc(C(C)C)cc3)cn(Cc3ccccc3C)c2cc1OC`, the max response, negative = inhibition is 19.9% (inactive).

`COc1ccc(Br)cc1C(=O)NC(=S)Nc1cc(-c2nc3ccccc3[nH]2)ccc1C`: the Potency is 10 µM (active).

Turning to `COc1ccccc1CN1CCC(CNC(=O)c2cnn(-c3cccc(Cl)c3)c2C2CCN(C(=O)OC(C)(C)C)CC2)CC1`, the max response, negative = inhibition is 4.5% (inactive).

Take `Cc1ccc2nc(COc3cccc(NC(=O)c4ccccc4Cl)c3)cc(=O)n2c1`: the max response, negative = inhibition is -3.57% (inactive).

`Cc1c(C(=O)N2CCCC2)oc2c1-c1nn(CC(=O)NCc3ccc(OC(C)C)cc3)cc1CC2`: the max response, negative = inhibition was 21.1% (inactive).

On to `Fc1ccc(-c2nn(-c3ccccc3Cl)c3c2cnc2ccccc23)cc1`, for which the max response, negative = inhibition is 4.61% (inactive).

Take `COc1ccc(Cl)cc1NC(=O)C(C)Sc1nc2c(c(=O)[nH]1)CCCC2` (stereo not drawn): the max response, negative = inhibition was -3.86% (inactive).
